A word on the inhibition: it is the drop in the measured response relative to a control, in per cent.

The results in this text go back to PubChem BioAssay.

Experiment [1] can be described thus: antimalarial activity against Dd2 strain (AID 2302;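 active = growth inhibition above 50% at the single 2 µM test dose, taken to imply half-maximal potency below 2 µM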;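 note: 0% = DMSO untreated growth and 100% = chloroquine plus artemisinin killed control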). The note with it: P. falciparum Dd2 in RBCs, LDH growth readout, 72 h; at 2 µM; active compounds read high.
Experiment [2] can be described thus: human hepatoma cell viability loss – ATP luminescence, cytotoxicity control for P. falciparum antimalarial project, primary screen (AID 2303;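 active = inhibition above 50%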;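 note: 0% = DMSO wells and 100% = digitonin-killed cells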). The following applies: HepG2 viability, 24-48 h, at 10 µM, active compounds read high.
The target in experiment [3] is L-lactate dehydrogenase (Plasmodium falciparum (isolate CDC / Honduras)) (UniProt Q27743). Nature of the experiment: PfLDH activity inhibition – cell lysate, 3D7 strain, counter-screen for P. falciparum growth inhibition project (AID 2304).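 Note: 0% = vehicle and 100% = reference inhibitor.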 The following applies: P. falciparum 3D7 crude extract, LDH APAD/NBT absorbance; at 2 µM; active compounds read high. Background: Counterscreens check selectivity or assay interference.
Sequence of L-lactate dehydrogenase (Plasmodium falciparum (isolate CDC / Honduras)) (Q27743 whole entry, looked up): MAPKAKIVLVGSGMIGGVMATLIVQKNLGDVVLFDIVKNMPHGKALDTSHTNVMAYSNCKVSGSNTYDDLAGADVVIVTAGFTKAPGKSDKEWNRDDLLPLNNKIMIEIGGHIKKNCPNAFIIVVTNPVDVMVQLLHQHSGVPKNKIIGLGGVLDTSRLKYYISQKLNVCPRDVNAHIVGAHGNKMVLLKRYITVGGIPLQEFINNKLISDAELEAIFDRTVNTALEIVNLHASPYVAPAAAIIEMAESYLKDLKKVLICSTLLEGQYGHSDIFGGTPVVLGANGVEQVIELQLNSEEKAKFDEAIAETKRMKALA

A short description of experiment [4]: inhibition of 3D7 malaria parasite growth – strain 3D7 (AID 2306).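 Note: 0% = DMSO wells and 100% = chloroquine plus artemisinin control wells.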 The note with it: P. falciparum 3D7 erythrocytic growth, LDH absorbance, 72 h; at 2 µM; active compounds read high.
For experiment [5], the target named is Calcium-dependent protein kinase 1 (Plasmodium falciparum (isolate 3D7)) (UniProt P62344). The experiment in a line: PfCDPK1 kinase inhibitors, biochemical, TCAMS library (AID 1159585; cut-off not given, nearly all actives have IC50 up to about 0.98 µM;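 note: inhibitors leave more ATP so luminescence rises with inhibition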). The note with it: recombinant PfCDPK1, Kinase-Glo ATP depletion luminescence. Background: Kinase-Glo reads ATP consumption through a luciferase reaction.
Sequence of Calcium-dependent protein kinase 1 (Plasmodium falciparum (isolate 3D7)) (P62344 whole entry, looked up): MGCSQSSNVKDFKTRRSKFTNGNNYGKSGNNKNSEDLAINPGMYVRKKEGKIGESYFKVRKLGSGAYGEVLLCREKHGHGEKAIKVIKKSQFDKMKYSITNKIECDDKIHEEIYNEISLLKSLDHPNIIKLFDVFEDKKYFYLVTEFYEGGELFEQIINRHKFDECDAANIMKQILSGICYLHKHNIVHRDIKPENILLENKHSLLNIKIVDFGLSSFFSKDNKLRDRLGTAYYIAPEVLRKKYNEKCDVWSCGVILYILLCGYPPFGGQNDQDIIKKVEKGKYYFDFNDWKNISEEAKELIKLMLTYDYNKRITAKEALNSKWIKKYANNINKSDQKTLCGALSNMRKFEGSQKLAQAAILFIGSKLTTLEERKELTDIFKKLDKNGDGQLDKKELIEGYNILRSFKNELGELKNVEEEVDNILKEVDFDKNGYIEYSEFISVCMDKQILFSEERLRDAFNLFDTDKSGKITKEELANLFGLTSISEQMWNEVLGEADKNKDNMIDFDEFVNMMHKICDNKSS
The target of experiment [6] is Plasmodium falciparum protein kinase 6 (PK6, PF3D7_1337100) (UniProt Q8IDW1). The experiment in a line: PfPK6 kinase inhibitors, biochemical, TCAMS library (AID 1159586). The note with it: recombinant PfPK6, Kinase-Glo ATP depletion luminescence.
Sequence of Plasmodium falciparum protein kinase 6 (PK6, PF3D7_1337100) (Q8IDW1 1-305): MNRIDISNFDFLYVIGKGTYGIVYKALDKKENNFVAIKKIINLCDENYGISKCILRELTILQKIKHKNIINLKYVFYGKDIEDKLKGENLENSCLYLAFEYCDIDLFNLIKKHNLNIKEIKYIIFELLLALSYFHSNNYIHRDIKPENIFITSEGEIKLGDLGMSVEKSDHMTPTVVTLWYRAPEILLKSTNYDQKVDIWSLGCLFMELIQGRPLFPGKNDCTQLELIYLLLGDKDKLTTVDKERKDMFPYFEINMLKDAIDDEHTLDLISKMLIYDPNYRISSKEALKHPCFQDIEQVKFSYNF
Experiment [7] addresses Protein kinase 7 (PK7), Plasmodium falciparum 3D7 (PF3D7_0213400) (UniProt Q7YTF7). The experiment in a line: inhibition of Plasmodium PK7 catalytic activity – biochemical, TCAMS antimalarial set, Kinase-Glo luminescence (AID 1159587). The note with it: recombinant PfPK7, Kinase-Glo ATP depletion luminescence.
The target in experiment [8] is Calcium-dependent protein kinase 4 (Plasmodium falciparum (isolate 3D7)) (UniProt Q8IBS5). The experiment in a line: PfCDPK4 kinase inhibitors, biochemical, TCAMS library (AID 1159588; cut-off not given, nearly all actives have IC50 up to about 0.91 µM). The following applies: recombinant PfCDPK4, Kinase-Glo ATP depletion luminescence.
Sequence of Calcium-dependent protein kinase 4 (Plasmodium falciparum (isolate 3D7)) (Q8IBS5 whole entry, looked up): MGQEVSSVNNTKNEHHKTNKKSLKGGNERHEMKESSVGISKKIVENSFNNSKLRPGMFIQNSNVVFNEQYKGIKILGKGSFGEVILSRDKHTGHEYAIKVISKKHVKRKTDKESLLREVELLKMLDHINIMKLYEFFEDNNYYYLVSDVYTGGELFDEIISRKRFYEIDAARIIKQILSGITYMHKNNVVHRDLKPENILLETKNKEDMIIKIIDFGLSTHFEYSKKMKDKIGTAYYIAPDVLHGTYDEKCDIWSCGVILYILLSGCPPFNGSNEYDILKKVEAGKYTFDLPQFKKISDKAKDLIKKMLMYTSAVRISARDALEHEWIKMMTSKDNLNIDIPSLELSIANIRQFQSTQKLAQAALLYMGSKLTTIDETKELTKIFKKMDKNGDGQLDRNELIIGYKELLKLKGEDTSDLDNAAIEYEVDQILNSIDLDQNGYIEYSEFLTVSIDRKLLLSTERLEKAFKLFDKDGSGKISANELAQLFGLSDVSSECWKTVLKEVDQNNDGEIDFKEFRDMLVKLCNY

SMILES strings stand for the structures. A number with no mark means an inactive call. For some of these results: Potency and affinity values are given separately. The source made the active and inactive calls. Unless noted, the rule behind the calls is not given here.

Sequence of Protein kinase 7 (PK7), Plasmodium falciparum 3D7 (PF3D7_0213400) (Q7YTF7 1-343): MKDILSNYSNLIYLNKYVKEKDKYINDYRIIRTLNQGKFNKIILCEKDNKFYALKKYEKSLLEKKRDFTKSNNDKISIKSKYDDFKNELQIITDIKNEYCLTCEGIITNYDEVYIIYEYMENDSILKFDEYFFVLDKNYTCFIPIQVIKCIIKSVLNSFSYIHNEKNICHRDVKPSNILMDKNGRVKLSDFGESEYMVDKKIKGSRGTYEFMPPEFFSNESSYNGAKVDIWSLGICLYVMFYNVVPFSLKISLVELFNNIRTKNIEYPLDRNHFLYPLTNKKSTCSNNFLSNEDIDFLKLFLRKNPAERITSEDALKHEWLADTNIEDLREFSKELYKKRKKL

Turning to `COc1cccc(CN2CCCC(CCC(=O)Nc3ccc(C(F)(F)F)cc3)C2)c1O` (stereo not given), the growth inhibition in experiment [1] is 97% (active); in experiment [4] it was 98% (active). Further, the inhibition in experiment [2] was 15%; in experiment [3], -2%. Also, the result in experiment [5], in experiment [6], in experiment [7] and in experiment [8] was inactive.
Consider `Cc1noc(C)c1-c1cccc(CNCc2cccc(-c3ccc(-c4nc5ccccc5[nH]4)cc3)c2)c1`, for which the results for the growth inhibition in experiment [1] and in experiment [4] were 76% (active) and 100% (active), respectively. The figures for the inhibition in experiment [2] and in experiment [3] were 27% and -2%, respectively. In addition, the outcome in experiment [5], in experiment [6], in experiment [7] and in experiment [8] was inactive.
Regarding `Cc1cc(N2C(N)=NC(N)=NC2(C)C)ccc1Cl`, the values for the growth inhibition in experiment [1] and in experiment [4] were -2% and 95% (active), respectively. For the same compound, the inhibition in experiment [2] is 66% (active); in experiment [3] it was -5%. The outcome in experiment [5], in experiment [6], in experiment [7] and in experiment [8] was inactive.
`O=C(Nc1ccc(C(F)(F)F)cc1)c1ccc(S(=O)(=O)NC2CCN(CC3CCCCC3)C2)cc1` (stereo not given): the growth inhibition in experiment [1] was 16%; in experiment [4], 99% (active). Moreover, the inhibition in experiment [2] was 33%; in experiment [3] it was 5%. The result in experiment [5], in experiment [6], in experiment [7] and in experiment [8] was inactive.
Consider `COc1ccc(CNC(=O)c2cnc3c(O)cccc3c2Nc2cccc(NC(=O)c3ccc(F)cc3)c2)cc1`, for which the growth inhibition was 65% (active) in experiment [1] and 91% (active) in experiment [4]. Besides, the inhibition in experiment [2] is 50% (active); in experiment [3], 2%. The outcome in experiment [5], in experiment [6], in experiment [7] and in experiment [8] was inactive.
For `Nc1cnc(C#Cc2cc3ncnc(N(CCN4CCOCC4)c4ccc(OCc5cccc(F)c5)c(Cl)c4)c3s2)cn1`, the growth inhibition is 57% (active) in experiment [1] and 87% (active) in experiment [4]. The values for the inhibition in experiment [2] and in experiment [3] were -8% and -9%, respectively. The outcome in experiment [5], in experiment [6], in experiment [7] and in experiment [8] was inactive.
Turning to `O=C(Nc1cccc(CN2CCCN(Cc3ccc4c(c3)OCO4)CC2)c1)c1cc2ccccc2s1`, the growth inhibition was 11% in experiment [1] and 95% (active) in experiment [4]. In addition, the inhibition was 32% in experiment [2] and 2% in experiment [3]. The outcome in experiment [5], in experiment [6], in experiment [7] and in experiment [8] was inactive.
For `CCOc1ccc2c(NN=Cc3cc(OC)c(OC)c(OC)c3)cc(C)nc2c1`, the growth inhibition in experiment [1] was 99% (active); in experiment [4], 101% (active). Moreover, the inhibition in experiment [2] was 18%; in experiment [3], -4%. Also, the outcome in experiment [5], in experiment [6], in experiment [7] and in experiment [8] was inactive.
Consider `COc1ccc2ncc(F)c(CCN3C[C@H](CNCc4cc(C#N)c5c(c4)OCCO5)[C@H](O)C3)c2n1`, for which the values for the growth inhibition in experiment [1] and in experiment [4] were 64% (active) and 100% (active), respectively. The inhibition in experiment [2] is 7%; in experiment [3] it was -5%. Also, the outcome in experiment [5], in experiment [6], in experiment [7] and in experiment [8] was inactive.
For the compound `O=C(/C=C/c1ccc(Cl)c(Cl)c1)NCCCCN1CCCN(C(=O)Nc2cc(Cl)cc(Cl)c2)CC1`, the figures for the growth inhibition in experiment [1] and in experiment [4] were 1% and 97% (active), respectively. Besides, the values for the inhibition in experiment [2] and in experiment [3] were 21% and 2%, respectively. The outcome in experiment [5], in experiment [6], in experiment [7] and in experiment [8] was inactive.
As to `COc1nc(Nc2cccc(C)c2)nc(OC)n1`, the growth inhibition in experiment [1] was -5%; in experiment [4], 94% (active). Moreover, the inhibition in experiment [2] was 46%; in experiment [3], 1%. The outcome in experiment [5], in experiment [6], in experiment [7] and in experiment [8] was inactive.
On to `CCc1cc(NC2CCN(C)CC2)nc(Nc2ccc(C)cc2)n1`, for which the growth inhibition is 11% in experiment [1] and 95% (active) in experiment [4]. In addition, the inhibition is 3% in experiment [2] and -7% in experiment [3]. The outcome in experiment [5], in experiment [6], in experiment [7] and in experiment [8] was inactive.
With `COc1ccc2nccc([C@@H](O)CN3CCC(NCc4cc5ccccc5cn4)CC3)c2n1`, the figures for the growth inhibition in experiment [1] and in experiment [4] were 14% and 93% (active), respectively. In addition, the inhibition in experiment [2] is 3%; in experiment [3], -2%. The outcome in experiment [5], in experiment [6], in experiment [7] and in experiment [8] was inactive.
With `O=C(N[C@@H](CC1CCCCC1)C(=O)NCCN1CCOCC1)c1ccc(O)c(-c2ccc(Cl)c(Cl)c2)c1`, the figures for the growth inhibition in experiment [1] and in experiment [4] were 99% (active) and 97% (active), respectively. Moreover, the inhibition in experiment [2] is -3%; in experiment [3], 3%. Also, the result in experiment [5], in experiment [6], in experiment [7] and in experiment [8] was inactive.
Take `CCc1ccccc1NC(=O)CN1CCN(c2ncnc3scc(-c4ccc(F)cc4)c23)CC1`: the growth inhibition in experiment [1] was 62% (active); in experiment [4] it was 83% (active). The inhibition is 6% in experiment [2] and -2% in experiment [3]. Besides, the outcome in experiment [5], in experiment [6], in experiment [7] and in experiment [8] was inactive.
As for `Cc1cccc2[nH]c(-c3cccc(-c4cccc(NC(=O)Nc5ccccc5)c4)c3)nc12`, the figures for the growth inhibition in experiment [1] and in experiment [4] were 64% (active) and 101% (active), respectively. Besides, the inhibition in experiment [2] is 8%; in experiment [3], -6%. Moreover, the result in experiment [5], in experiment [6], in experiment [7] and in experiment [8] was inactive.
Consider `Cn1nccc1C(=O)NCCNCc1ccc(-c2cccc(-c3nc4ccccc4[nH]3)c2)cc1`, for which the figures for the growth inhibition in experiment [1] and in experiment [4] were 87% (active) and 101% (active), respectively. Besides, the values for the inhibition in experiment [2] and in experiment [3] were 35% and 2%, respectively. Also, the outcome in experiment [5], in experiment [6], in experiment [7] and in experiment [8] was inactive.
On to `COc1cc(CNC[C@@H](O)[C@H](Cc2ccccc2)NC(=O)c2cc(C3CCCC3)cc(N3CCCS3(=O)=O)c2)cc(OC)c1`, for which the growth inhibition is 94% (active) in experiment [1] and 95% (active) in experiment [4]. Further, the figures for the inhibition in experiment [2] and in experiment [3] were 31% and 2%, respectively. The outcome in experiment [5], in experiment [6], in experiment [7] and in experiment [8] was inactive.
Consider `O=C(Nc1ccc2c(c1)CCC2)c1ccc(N2CCN(c3ccncc3)CC2)cn1`, for which the figures for the growth inhibition in experiment [1] and in experiment [4] were 58% (active) and 99% (active), respectively. In addition, the inhibition was 56% (active) in experiment [2] and 2% in experiment [3]. In addition, the outcome in experiment [5], in experiment [6], in experiment [7] and in experiment [8] was inactive.
In the case of `Cc1cnc(CN(Cc2ccc(-c3ccc(CNCCc4ccc(S(C)(=O)=O)cc4)cn3)cc2)C(=O)c2nn(-c3ccccc3)nc2C)cn1`, the figures for the growth inhibition in experiment [1] and in experiment [4] were 21% and 84% (active), respectively. Further, the values for the inhibition in experiment [2] and in experiment [3] were 11% and 0%, respectively. The result in experiment [5], in experiment [6], in experiment [7] and in experiment [8] was inactive.
